# Laboratory results taken from the supplement of paper PMC10646978.
# ± gives the standard deviation.
# Key:
# Settings in all cases: modulator concentration 10 µM
# [1] = tested on: RAW-Dual (murine macrophage reporter line); experiment: NF-kB reporter (SEAP) activity fold change vs agonist alone; higher = enhanced NF-kB activity
# Outline: (§1)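 In 384-well plates holding 50 000 RAW-Dual murine macrophage reporter cells per well, compound at 10 μM final was pre-incubated for 1 hour at 37 °C, after which a PRR agonist was added overnight. Supernatant SEAP read with QUANTI-Blue at 620 nm absorbance reported NF-κB, and Lucia luciferase read with QUANTI-Luc luminescence reported IRF. Fold change values come from dividing each reporter signal by the mean of agonist-only control wells on the same plate, averaged over replicate plates with propagated errors.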
# [2] = tested on: RAW-Dual (murine macrophage reporter line); experiment: IRF reporter (Lucia luciferase) activity fold change vs agonist alone; higher = enhanced IRF activity
# Outline: as §1
# [3] = tested on: RAW-Dual (murine macrophage reporter line); experiment: viability score (confluency relative to resting cells, overnight) (fraction); higher = more viable, active = viable (0.7 or more)
# Outline: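 In 384-well plates, RAW-Dual macrophages received compound at a final 10 μM overnight. Two confluency masks were then made with IncuCyte software from IncuCyte images of all imaged wells. The viability score is defined as confluency relative to resting cells. Passing the cutoff required both masks to lie above 70% of resting cells.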
# [4] = agonist: CpG ODN 1826 0.5 ug/mL
SMILES,"NF-kB reporter [1, 4]",NF-kB reporter ([1]; agonist: LPS 0.1 ug/mL),NF-kB reporter ([1]; agonist: MPLA […]),IRF reporter ([2]; agonist: 3'3'-cGAMP 10 ug/mL),IRF reporter ([2]; agonist: LPS 0.1 ug/mL),IRF reporter ([2]; agonist: MPLA […]),viability score [3]
O=C1OC(c2ccc3ccccc3c2)=NC1=Cc1ccc(Cl)c([N+](=O)[O-])c1,0.973 ± 0.079,1.07 ± 0.067,0.881 ± 0.053,0.976 ± 0.03,1.53 ± 0.14,1.16 ± 0.2,1.01 (active)
CCC(CNC(=O)Cc1c(F)cccc1Cl)(OC)c1ccccc1 (centres undefined),0.854 ± 0.06,0.911 ± 0.091,1.06 ± 0.062,0.955 ± 0.074,1.09 ± 0.2,1.17 ± 0.37,0.825 (active)
CC1=NN(c2ccc(C)cc2)C(=O)C1=Cc1c(C)nn(-c2ccc(C)cc2C)c1O,1.03 ± 0.08,0.922 ± 0.089,1.02 ± 0.096,0.986 ± 0.046,1.21 ± 0.2,1.26 ± 0.19,1.03 (active)
CNCc1cc(-c2ccccc2F)n(S(=O)(=O)c2cccnc2)c1.O=C(O)/C=C/C(=O)O,0.612 ± 0.05,1.04 ± 0.076,0.98 ± 0.021,0.931 ± 0.054,0.97 ± 0.056,0.855 ± 0.089,0.999 (active)
CC(=O)Nc1cccs1,1.09 ± 0.14,1.06 ± 0.072,0.986 ± 0.035,0.944 ± 0.12,1.07 ± 0.11,1.04 ± 0.078,0.998 (active)
CCC(=O)Nc1ccc(NC(=O)c2ccc([N+](=O)[O-])cc2)cc1,0.982 ± 0.086,1.05 ± 0.072,0.991 ± 0.14,0.978 ± 0.054,1.43 ± 0.12,1.12 ± 0.075,1.01 (active)
Cc1ccc(C)c(Cc2cc([N+](=O)[O-])ccc2C)c1,0.287 ± 0.023,0.436 ± 0.081,0.726 ± 0.026,1.28 ± 0.081,1.01 ± 0.084,1.57 ± 0.28,0.996 (active)
CC(C)C(C(=O)Nc1ccccc1C(N)=O)N1C(=O)c2ccccc2C1=O (centres undefined),0.93 ± 0.085,1.1 ± 0.071,0.932 ± 0.058,1.02 ± 0.043,1.34 ± 0.16,1.16 ± 0.075,1.01 (active)
Cc1ccc(-c2ncnn2-c2ccc(Cl)cc2)cc1,0.922 ± 0.072,0.785 ± 0.051,1.02 ± 0.11,0.695 ± 0.036,1.26 ± 0.073,1.4 ± 0.15,1.01 (active)
COc1ccc(S(=O)(=O)N2CCC(c3ccccc3)S(=O)(=O)CC2)cc1Cl (centres undefined),0.831 ± 0.2,1.08 ± 0.082,0.978 ± 0.065,0.708 ± 0.024,1 ± 0.15,1.21 ± 0.32,0.999 (active)
CCOC(=O)C1=C(C)NC(C)=C(C(=O)OC)C1c1ccccc1 (centres undefined),0.884 ± 0.1,0.831 ± 0.057,1.63 ± 0.059,0.609 ± 0.085,0.896 ± 0.037,0.79 ± 0.06,0.946 (active)
COc1cccc(C=NNc2nnc(C)c(=O)[nH]2)c1OC,0.888 ± 0.27,1.08 ± 0.094,0.993 ± 0.12,0.952 ± 0.038,1.09 ± 0.22,1.15 ± 0.29,1.01 (active)
CC1=C(C(=O)OC(C)C)C(c2cccc([N+](=O)[O-])c2)C(C(=O)OC2CN(C(c3ccccc3)c3ccccc3)C2)=C(N)N1 (centres undefined),1.58 ± 0.068,1.82 ± 0.15,2.56 ± 0.17,0.36 ± 0.021,1.66 ± 0.24,2.12 ± 0.44,0.902 (active)
O=C(Cc1ccc(F)cc1)NCC1CCCN1c1ccccc1 (centres undefined),1.21 ± 0.11,1.1 ± 0.083,1.09 ± 0.029,0.677 ± 0.043,1.12 ± 0.077,0.893 ± 0.13,0.992 (active)
O=C(NC1CCN(c2ncnc3c2CCCC3)CC1)c1ccc(=O)[nH]c1,1.09 ± 0.13,1.09 ± 0.11,0.949 ± 0.057,0.957 ± 0.096,1.24 ± 0.11,1.07 ± 0.1,1.02 (active)
Cc1ccccc1C(=O)N(Cc1cccnc1)c1nc2c(F)cccc2s1,0.288 ± 0.019,0.749 ± 0.063,0.645 ± 0.038,1.34 ± 0.06,1.06 ± 0.11,0.952 ± 0.093,0.984 (active)
C=C1CCC(OC(C)=O)C(C)=CCC2C1CC2(C)C (centres undefined),0.932 ± 0.086,0.776 ± 0.1,0.752 ± 0.071,0.671 ± 0.038,0.928 ± 0.17,0.779 ± 0.24,1.03 (active)
COc1ccc(C=CC(=O)O)cc1OC,1.03 ± 0.077,1.1 ± 0.059,1 ± 0.022,1.03 ± 0.06,0.954 ± 0.078,0.973 ± 0.095,0.996 (active)
NCCCCC(=O)O.O=C1c2ccccc2C(=O)C1[N+](=O)[O-],0.788 ± 0.16,0.975 ± 0.076,0.843 ± 0.1,0.929 ± 0.025,1.13 ± 0.16,1.31 ± 0.13,1 (active)
C[C@@H]1CCN(C(=O)CC#N)C[C@@H]1N(C)c1ncnc2[nH]ccc12,1.14 ± 0.15,0.694 ± 0.24,0.824 ± 0.064,0.337 ± 0.022,0.473 ± 0.098,0.654 ± 0.082,0.992 (active)
CCCC(CCC)C(N)=O,1.09 ± 0.093,0.95 ± 0.083,0.999 ± 0.023,1.08 ± 0.17,1.04 ± 0.12,0.983 ± 0.19,0.996 (active)
NNC(=O)CN1C(=O)C2CC=C(Cl)CC2C1=O (centres undefined),0.984 ± 0.062,0.976 ± 0.085,0.954 ± 0.035,0.999 ± 0.088,1.06 ± 0.058,0.917 ± 0.18,0.999 (active)
Br.CC(=O)c1cccc(Nc2nc(-c3c(C)nc4cc(C)ccn34)cs2)c1,0.774 ± 0.051,1.16 ± 0.087,1.62 ± 0.095,0.691 ± 0.13,1.17 ± 0.06,2.65 ± 0.53,0.25 (inactive)
CC(=O)N1CCN(C(=O)Cn2cnc(-c3ccc(C)cc3)cc2=O)CC1,0.929 ± 0.095,1.01 ± 0.1,1.06 ± 0.14,1.02 ± 0.058,1.17 ± 0.24,1.18 ± 0.45,0.964 (active)
S=c1n(CN2CCOCC2)nc(-c2ccccc2Cl)n1-c1ccccc1,1.06 ± 0.059,0.985 ± 0.067,0.947 ± 0.074,0.944 ± 0.047,1.32 ± 0.18,1.16 ± 0.13,0.993 (active)
Cc1ccc(C)c(NC(=O)CCN2CCN(C=O)CC2)c1,0.822 ± 0.17,0.905 ± 0.088,0.967 ± 0.079,0.962 ± 0.045,1.27 ± 0.37,1.33 ± 0.18,0.979 (active)
CN(C)C(CNC(=O)NCc1ccc(F)cc1)c1ccc2c(c1)CCO2 (centres undefined),0.838 ± 0.048,1.09 ± 0.092,1.04 ± 0.055,1.12 ± 0.064,1 ± 0.062,0.804 ± 0.12,0.994 (active)
